Structures are written as SMILES. Where “and” joins values, the source holds several entries; their conditions need not be identical. Identical values can stand only once. Inconclusive results are not listed. Calls of active or inactive are those of the source. The call rests on the fitted dose curve.

These results are taken from PubChem BioAssay (NCATS).
Potency means the concentration at half of the fitted maximal effect.

The target in the assay is Cytochrome P450 1A2 (Homo sapiens) (UniProt P05177). In words: p450-cyp1a2 (AID 410). To be noted: recombinant CYP1A2, luciferin-ME demethylation, luminescence; series mostly up to 25.6 µM. As to the method: The P450 gene superfamily is involved in metabolism and the clearance of xenobiotics. This assay used human CYP1A2 to measure the demethylation of luciferin 6' methyl ether (Luciferin-ME; Promega-Glo) to luciferin. The luciferin is then measured by luminescence after the addition of a luciferase detection regeant. Luciferin-ME concentration in the assay was equal to its Km for CYP1A2.
Sequence of Cytochrome P450 1A2 (Homo sapiens) (P05177 whole entry, looked up): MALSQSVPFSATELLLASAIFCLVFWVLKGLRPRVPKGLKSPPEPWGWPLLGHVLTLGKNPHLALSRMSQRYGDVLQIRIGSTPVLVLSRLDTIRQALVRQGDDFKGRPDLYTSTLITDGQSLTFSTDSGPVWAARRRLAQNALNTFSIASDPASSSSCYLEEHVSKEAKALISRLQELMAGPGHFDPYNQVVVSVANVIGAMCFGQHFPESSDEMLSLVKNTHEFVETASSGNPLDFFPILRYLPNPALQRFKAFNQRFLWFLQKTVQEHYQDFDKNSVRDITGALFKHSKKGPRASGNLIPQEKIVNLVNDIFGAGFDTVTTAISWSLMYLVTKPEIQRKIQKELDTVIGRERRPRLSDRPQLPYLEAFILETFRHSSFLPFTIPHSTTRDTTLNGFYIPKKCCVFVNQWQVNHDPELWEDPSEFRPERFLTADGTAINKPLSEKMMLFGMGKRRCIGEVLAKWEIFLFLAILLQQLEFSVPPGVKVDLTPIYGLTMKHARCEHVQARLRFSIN
NCGC Assay Protocol Summary:
Two uL of enzyme and substrate mix (final concentrations: 20nM CYP1A2, 100uM Luciferin-ME, 100mM KPO4) were dispensed into a white, solid bottom 1536-well microtiter plate. 23nL of compound was transferred by a pin tool. The plate was incubated at room temperature for 10 min. Two uL of an NADPH regeneration solution (Promega supplied reagent) was dispensed and the reaction was allowed to continue for 60 min at room temperature. Then the reaction was stopped by reconstituted detection reagent. After another 20 min of incubation the plate was read on the ViewLux (Perkin Elmer) at 60 sec exposure and 2x2 binning. This protocol was carried out with Promega-Glo reagents and further information can be found at http://www.promega.com/tbs/tb325/tb325.pdf. Data were normalized to the to AC100 inhibition (57 uM furafylline).
With `CNNCc1ccc(C(=O)NC(C)C)cc1`, the Potency was 1.58 µM (active).

For `COc1ccc2cc3[n+](cc2c1OC)CCc1cc2c(cc1-3)OCO2`, the Potency is 5.01 µM (active).

With `NNC(=O)c1ccncc1`, the Potency is 6.31 µM (active).

With `COC(=O)Nc1nc2ccc(Sc3ccccc3)cc2[nH]1`, the Potency is 0.794 µM (active).

On to `Cc1noc(NS(=O)(=O)c2ccc(N)cc2)c1C`, for which the Potency result was “inactive”.

Consider `CCCOc1ccc(C(=O)OCCN(CC)CC)cc1N`, for which the Potency was 5.01 µM (active).

Turning to `OCc1ccc(-c2nn(Cc3ccccc3)c3ccccc23)o1`, the Potency was 1.58 µM (active).

For the molecule `COc1cc(NS(=O)(=O)c2ccc(N)cc2)nc(OC)n1`, the Potency result was “inactive”.

Regarding `Cc1ncc([N+](=O)[O-])n1CCO`, the Potency result is “inactive”.

Consider `N[C@@H](Cc1ccc(O)c(O)c1)C(=O)O`, for which the Potency result was “inactive”.

In the case of `O=c1oc2c(O)c(O)cc3c(=O)oc4c(O)c(O)cc1c4c23`, the Potency is 15.8 µM (active).

`COc1cnc(NS(=O)(=O)c2ccc(N)cc2)nc1`: the Potency entry is “inactive”.

On to `Cc1cccc(Nc2ccncc2S(=O)(=O)NC(=O)NC(C)C)c1`, for which the Potency entry was “inactive”.

On to `CCOC(=O)c1ccc(OC(=O)CCCCCN=C(N)N)cc1`, for which the Potency is 12.6 µM (active) and 15.8 µM (active).

For `Cc1cccc(N(C)C(=S)Oc2ccc3ccccc3c2)c1`, the Potency is 2.51 µM (active).

`COc1ncnc(NS(=O)(=O)c2ccc(N)cc2)c1OC`: the Potency entry is “inactive”.

As for `O=C(O)c1cccnc1`, the Potency result is “inactive”.

As for `COC(=O)Nc1nc2ccc(C(=O)c3ccccc3)cc2[nH]1`, the Potency is 3.98 µM (active).

In the case of `NC(=O)c1cccc(N)c1`, the Potency was 15.8 µM (active).

Turning to `CC1=CC(=O)c2ccccc2C1=O`, the Potency was 0.158 µM (active).

In the case of `Nc1ccc(S(=O)(=O)Nc2ccccn2)cc1`, the Potency entry is “inactive”.

Take `Cc1nnc(NS(=O)(=O)c2ccc(N)cc2)s1`: the Potency entry is “inactive”.

In the case of `CCCCOc1ccc(CC(=O)NO)cc1`, the Potency is 1.58 µM (active).

With `CC1=NN(c2ccccc2)C(=O)C1`, the Potency is 12.6 µM (active).

In the case of `COc1ccc2c(c1)c(CC(=O)OCC(=O)O)c(C)n2C(=O)c1ccc(Cl)cc1`, the Potency entry is “inactive”.

For `CCn1cc(C(=O)O)c(=O)c2cc(F)c(N3CCNCC3)nc21`, the Potency result is “inactive”.
